Data reported in ChEMBL document CHEMBL4808148, “HDAC6 screening dataset using tau-based substrate in an enzymatic assay yields selective inhibitors and activators” (2021).
Where “and” joins values, the source holds several entries; their conditions need not be identical. Equal entries are not always repeated. Out of some 5,600 compounds screened, about 150 (2.7%) showed an effect of 50% or more. The entries come from a sample that favours strong results as a whole. Starred links: 1 amine or outer side, 2 acyl side, 3 side chain; linkers in the order of their positions; H or OH if unused. Positions of bridges follow the written chain, without caps; N, C: chain ends. Non-standard residues stand in square brackets, D forms with d. Residues, ends and D or L forms follow the SMILES beside them. ξ: configuration not given here. *: point of attachment. hTyr(3S-OH,4S-OH,3'-OSO3H) = N[C@H](C(=O)O)[C@H](O)[C@@H](O)c1ccc(O)c(OS(=O)(=O)O)c1; Orn(4R-OH,5R-OH) = O=C([C@H](C[C@@H](O)[C@@H](O)N[*:3])N[*:1])[*:2]; Pro(3S-OH,4S-Me) = C[C@H]1CN[C@H](C(=O)O)[C@H]1O; X1 = CCCCCOc1ccc(-c2cc(-c3ccc(C(=O)*)cc3)no2)cc1; Gln(3R-OH) = NC(=O)C[C@@H](O)[C@H](N)C(=O)O; Hyp = O=C(O)[C@@H]1C[C@@H](O)CN1; ξThr(3R) = C[C@@H](O)C(N)C(=O)O

Assays:
[1] = target: T1, Protein deacetylase HDAC6 (Homo sapiens) (UniProt Q9UBN7); conditions: at 10 µM
T1 sequence (whole entry): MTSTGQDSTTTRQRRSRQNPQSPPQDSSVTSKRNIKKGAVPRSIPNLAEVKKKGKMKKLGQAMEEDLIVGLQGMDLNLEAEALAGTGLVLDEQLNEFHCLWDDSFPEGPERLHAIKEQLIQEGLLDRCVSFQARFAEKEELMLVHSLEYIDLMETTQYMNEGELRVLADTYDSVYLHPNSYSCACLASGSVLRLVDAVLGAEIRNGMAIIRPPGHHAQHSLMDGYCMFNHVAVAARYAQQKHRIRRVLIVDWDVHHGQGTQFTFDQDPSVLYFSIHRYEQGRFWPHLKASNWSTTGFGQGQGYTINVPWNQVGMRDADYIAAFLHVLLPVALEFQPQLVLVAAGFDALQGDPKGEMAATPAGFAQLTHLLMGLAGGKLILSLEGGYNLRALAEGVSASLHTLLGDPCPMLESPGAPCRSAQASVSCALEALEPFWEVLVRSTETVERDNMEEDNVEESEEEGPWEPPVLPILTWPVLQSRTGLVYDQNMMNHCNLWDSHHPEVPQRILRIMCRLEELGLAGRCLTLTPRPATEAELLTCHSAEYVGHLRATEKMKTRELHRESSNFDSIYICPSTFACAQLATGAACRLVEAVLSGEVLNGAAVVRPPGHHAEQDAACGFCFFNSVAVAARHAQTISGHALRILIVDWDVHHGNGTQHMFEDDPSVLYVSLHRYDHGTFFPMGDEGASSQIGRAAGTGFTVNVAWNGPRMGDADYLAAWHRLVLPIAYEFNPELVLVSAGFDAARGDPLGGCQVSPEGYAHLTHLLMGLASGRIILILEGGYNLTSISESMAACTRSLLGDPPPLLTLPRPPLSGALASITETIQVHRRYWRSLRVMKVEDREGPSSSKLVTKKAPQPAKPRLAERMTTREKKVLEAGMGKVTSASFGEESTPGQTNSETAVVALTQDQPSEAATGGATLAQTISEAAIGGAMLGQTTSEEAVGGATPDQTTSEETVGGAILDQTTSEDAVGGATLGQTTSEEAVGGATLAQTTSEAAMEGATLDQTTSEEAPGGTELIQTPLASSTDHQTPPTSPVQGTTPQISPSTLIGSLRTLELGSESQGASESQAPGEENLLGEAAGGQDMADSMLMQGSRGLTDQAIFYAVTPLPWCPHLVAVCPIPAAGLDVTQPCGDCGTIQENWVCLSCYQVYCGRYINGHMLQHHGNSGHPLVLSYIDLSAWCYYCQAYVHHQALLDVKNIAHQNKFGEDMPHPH

[2] = target: Protein deacetylase HDAC6 (Homo sapiens) (UniProt Q9UBN7); conditions: at 10 µM; remark: listed apart in the source

CCCCCOc1ccc(-c2cc(-c3ccc(C(=O)N[C@H]4C[C@@H](O)[C@@H](O)NC(=O)[C@@H]5[C@@H](O)[C@@H](C)CN5C(=O)[C@H]([C@H](O)CC(N)=O)NC(=O)[C@H]([C@H](O)[C@@H](O)c5ccc(O)c(OS(=O)(=O)O)c5)NC(=O)[C@@H]5C[C@@H](O)CN5C(=O)C([C@@H](C)O)NC4=O)cc3)no2)cc1 (stereo partly drawn) (X1-[Orn(4R-OH,5R-OH)][ξThr(3R)][Hyp][hTyr(3S-OH,4S-OH,3'-OSO3H)][Gln(3R-OH)][Pro(3S-OH,4S-Me)]; lactam 1-C)
inhibition [1]: 4.51%

O=C(Oc1ccccc1)c1ccccc1O
inhibition [1]: 59.6%

CO/N=C(/C(=O)N[C@@H]1C(=O)N2C(C(=O)O)=C(Cn3ccc(=N)n3CCO)CS[C@H]12)c1csc(N)n1
inhibition [1]: -0.61%

CCCCCCCCC(=O)N[C@H](CN1CCCC1)[C@H](O)c1ccc2c(c1)OCCO2
inhibition [1]: 6.86%

CC(=O)OCC1=C(C(=O)O)N2C(=O)[C@@H](NC(=O)CS/C(=N/C(C)C)NC(C)C)[C@H]2SC1
inhibition [1]: -0.21%

gallium-triquinolin-8-olate, CHEMBL4303465
inhibition [2]: 8.35%

C[C@]12CC[C@@H](O)C[C@@H]1CC[C@@H]1[C@@H]2CC[C@]2(C)C(c3ccccc3)=CC[C@@H]12
inhibition [1]: -2.46%

Cn1c(/C=C/C(=O)NO)ccc1/C=C/C(=O)c1cccc(F)c1
inhibition [1]: 76.3%

CN1CCN(c2cccc(Nc3nc4c(-c5ccc(S(C)(=O)=O)cc5)cccn4n3)c2)CC1
inhibition [1]: -1.82%

Cc1nc2ccc(-n3ncc(C(=O)c4cc5ccccc5[nH]4)c3N)cc2[nH]1
inhibition [1]: 95.7%

C=CC(=O)N1CCC[C@@H](n2nc(-c3ccc(Oc4ccccc4)cc3)c3c(N)ncnc32)C1
inhibition [1]: 51%

Cc1cc(/C=C2\SC(=O)N(c3ccccc3)C2=O)c(C)n1-c1cccnc1
inhibition [1]: 66.1%

C=C1/C(=C\C=C2/CCC[C@]3(C)[C@@H]([C@H](C)CCCC(O)(C(F)(F)F)C(F)(F)F)CC[C@@H]23)C[C@@H](O)C[C@@H]1O
inhibition [1]: 4.32%

CC(C)C1=C2[C@H]3CC[C@@H]4[C@@]5(C)CC[C@H](OC(=O)CC(C)(C)C(=O)O)C(C)(C)[C@@H]5CC[C@@]4(C)[C@]3(C)CC[C@@]2([C@@H](O)CN(CCN(C)C)Cc2ccc(Cl)cc2)CC1=O
inhibition [1]: -0.39%

NC(=O)c1ccc(F)c2c1C[C@@H](N(C1CCC1)C1CCC1)CO2
inhibition [1]: -7.93%

Miriplatin, CHEMBL4303713
inhibition [2]: -1.16%

PHENYLMERCURIC ACETATE, CHEMBL1333953
inhibition [2]: 62%

GADOTERIDOL, CHEMBL1200593
inhibition [2]: -0.37%

CC(C)(C)c1ccc(O)cc1
inhibition [1]: -5.54%

Cc1nc2cnc3ccc(C#Cc4cccnc4)cc3c2n1-c1ccc(C(C)(C)C#N)cc1
inhibition [1]: 3.93%

CN1C(=O)C(N2CCCCC2)S/C1=C\C(=O)O (centres undefined)
inhibition [1]: 0.03%

COc1cccc(-n2nc(C(=O)O)cc2-c2ccc(C3CCCCC3)c(Cl)c2)c1
inhibition [1]: 1.57%

C[C@H](Nc1cc(NS(=O)(=O)N2CCC2)nc(SCc2cccc(F)c2F)n1)[C@@H](O)CO
inhibition [1]: -3.66%

CCOc1c(N2CCOCC2)cnn(C)c1=O
inhibition [1]: 2.39%

COCCN1CCN(Cc2ccc(-c3n[nH]c4c3C(=O)c3c(NC(=O)NN5CCOCC5)cccc3-4)cc2)CC1
inhibition [1]: -4.17%

CN1C[C@@H]2CN(c3ccc(-c4ccccc4)nn3)C[C@@H]2C1
inhibition [1]: 57.6%

CN(C)c1cc(CNCC(C)(C)C)c(O)c2c1C[C@H]1C[C@H]3[C@H](N(C)C)C(O)=C(C(N)=O)C(=O)[C@@]3(O)C(O)=C1C2=O
inhibition [1]: -4.38%

O=C(O)c1ccccc1S
inhibition [1]: -3.38%

COc1cc(OC)c(/C=C2/C(=O)Nc3ccccc32)c(OC)c1
inhibition [1]: -2.63%

O=C(N[C@H](Cc1ccccc1)C(=O)O)c1sc2cc(F)ccc2c1Cl
inhibition [1]: -0.15%

c1ccc(CN2CCC3(CCc4ccccc43)CC2)cc1
inhibition [1]: -2.02%

O=C(NCc1cccc(O)c1)Nc1nc(-c2ccncc2)cs1
inhibition [1]: -5.89% and -0.86%

CN[C@@H]1[C@@H](O[C@H]2O[C@H](CO)[C@@H](N)[C@H](O)[C@H]2O)O[C@H]2C[C@@H](N)[C@H](O[C@H]3[C@H](O)[C@@H](O)[C@H](N)C[C@@H]3N)O[C@@H]2[C@@H]1O
inhibition [1]: 10.2%

CNC[C@@H]1CC[C@@H](N)[C@H](O[C@H]2[C@H](O)[C@@H](O[C@H]3OC[C@](C)(O)[C@H](NC)[C@H]3O)[C@H](N)C[C@@H]2N)O1
inhibition [1]: -3.43%

OCCCCO
inhibition [1]: -0.89%

Cc1cc(/C=c2/sc3nc4ccccc4n3c2=O)c(C)n1-c1ccccc1
inhibition [1]: -1.28%

O=C(O)c1ccccc1O
inhibition [1]: 3.65%

O=C(CNC(=O)c1ccc(Cl)cc1)NO
inhibition [1]: 1.88%

c1ccc(-c2cnn3cc(-c4ccc(OCCN5CCOCC5)cc4)cnc23)cc1
inhibition [1]: 78.4%

Cc1c(NC(=O)c2cc3c(s2)CCCC3)cccc1-c1cn(C)c(=O)c(Nc2ccc(C3C(=O)N(C)CCN3C)cc2)n1 (racemic)
inhibition [1]: -2.69%

C[C@H]1N=C(N(C)C)N=C(N)N1
inhibition [1]: -1.55%

CNC(=O)c1ccccc1Nc1nc(Nc2ccc3c(c2OC)CCC[C@H](N2CCN(CCO)CC2)C3)ncc1Cl
inhibition [1]: 83%

CCOC(=O)C1=C(N)Oc2ccc(Br)cc2[C@H]1[C@H](C#N)C(=O)OCC
inhibition [1]: 13.4%

Nc1ncnc2c1c(-c1ccc(Oc3ccccc3)cc1)nn2C1CCCC1
inhibition [1]: -1.59%
